Measured values as given in PubChem BioAssay.
Calls of active or inactive are those of the source.

tested on: XIP peptide (Xip251-270) binding; experiment: XIP fragment 251-270 binding compounds – biochemical, small-molecule microarray, fluorescence 635/667 nm, 0.1 µg/mL protein, primary screen (AID 1182); details: fluorescent protein binding, 635 nm, higher = more signal, called active from +8 up or from −8 down

Composite z-score, inactive:
COC(=O)[C@@]1(Cc2ccc(F)cc2)[C@H]2c3cc(C(=O)N(C)C)n(C)c3C[C@H]2CN1C(=O)c1ccccc1 -0.0622
C=C(CCCC)C(=O)CC[C@H](OC(=O)c1ccccc1-c1ccccc1C(=O)O)c1ccc(OCCO)cc1 2.21
N#Cc1ccc(NN2C(C(O)C3CC=CCC3)C=CC3C(=O)N(c4ccccc4)C(=O)C32)cc1 (stereo not given) 0.0603
CCCC=C(CCC)[C@@H](NC(=O)OCC(C)C)c1ccc(C(=O)OC)cc1 0.402
O=C(NCC(O)CO)[C@@]1(CCS(=O)(=O)c2ccccc2)N=C(c2ccc(OCCCO)cc2)O[C@H]1c1ccccc1 (stereo not given in full) 2.08
C=C(COC)C(=O)CC[C@@H](OC(=O)c1ccccc1-c1ccccc1C(=O)O)c1ccc(OCCO)cc1 0.264
CC(C)C(CO)N1C(=O)[C@@H]2C3C(=O)OCCC/C=C\[C@H]3OC23C=CCN(Cc2ccccc2)C(=O)[C@@H]13 (stereo not given in full) 1.22
CN(C)CCCNC(=O)[C@@]1(C)c2ccccc2C(=O)N(Cc2ccc(OC(F)(F)F)cc2)[C@H]1c1ccc(CO)cc1 0.784
CO[C@H]1O[C@H](CO)[C@@H](OC(=O)Nc2ccccc2-c2ccccc2)[C@H](OC(=O)Nc2ccccc2)[C@H]1OC(=O)Nc1ccccc1 -0.249
COC(=O)C(CC#Cc1ccc2c(c1)[C@]1(C(=O)N2)[C@H](C(=O)NC[C@H](O)c2ccccc2)[C@H]2C(=O)O[C@H](c3ccccc3)[C@H](c3ccccc3)N2[C@@H]1c1ccccc1OCCO)C(=O)OC 0.0226
